Screens (PubChem BioAssay)
Most compounds without a hit are left out; they make up all but 28% or so of the library.
CYP2C19 activ = human CYP2C19 activators, primary screen, biochemical, luminescence; 96,000 tested, under 10 active; recombinant CYP2C19, luciferin-H EGE luminescence; stronger effect = higher value; 0 = fully inhibited enzyme, 1 = untreated enzyme; activation factor at 5 µM; Cytochrome P450 2C19 (Homo sapiens), P33261;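 active = activation factor of at least 2 at 5 µM in the primary screen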;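 also: 0 = wells with 2.5 mM tranylcypromine and 1 = vehicle-only wells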
CYP2C9 act = human CYP2C9 activators, primary screen, biochemical, luminescence. Cytochrome P450 2C9 (Homo sapiens), P11712. recombinant CYP2C9, luciferin-H conversion; stronger effect = higher value; factor 1 = untreated enzyme, 0 = blocked. activation factor at 5 µM. 96,000 tested, 1.4% active;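 active = activation factor of 2 or more for CYP2C9 at a 5 µM dose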;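 also: 0 = sulfaphenazole-blocked wells and 1 = vehicle-only wells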
CYP2C19 inh = blockers of cytochrome P450 2C19 activity – biochemical, luminescence, ADME assay, primary screen; AID 778, 2007; P33261; 96,000 tested, 21% active; inhibition, % at 5 µM; CYP2C19 Supersomes, luciferin-H EGE luminescence, 30 min;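 active = CYP2C19 inhibition above a set limit at 5 µM in the primary screen, cut at about 50% in these data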;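 also: plate controls were negative control wells for no effect and 2.5 mM tranylcypromine positive control for full effect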
Plk1 PBD FP = Plk1 polo box domain binding inhibitors, primary screen, biochemical, fluorescence polarization. Plk1 PBD phosphopeptide binding. inhibition, %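 (tested at about 20 µM)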. 97,000 tested, 0.13% active; in the data active = inhibition above about 34%, passing the limit was not always enough
Target sequence (P53350 whole entry, looked up, the tested form may be a part): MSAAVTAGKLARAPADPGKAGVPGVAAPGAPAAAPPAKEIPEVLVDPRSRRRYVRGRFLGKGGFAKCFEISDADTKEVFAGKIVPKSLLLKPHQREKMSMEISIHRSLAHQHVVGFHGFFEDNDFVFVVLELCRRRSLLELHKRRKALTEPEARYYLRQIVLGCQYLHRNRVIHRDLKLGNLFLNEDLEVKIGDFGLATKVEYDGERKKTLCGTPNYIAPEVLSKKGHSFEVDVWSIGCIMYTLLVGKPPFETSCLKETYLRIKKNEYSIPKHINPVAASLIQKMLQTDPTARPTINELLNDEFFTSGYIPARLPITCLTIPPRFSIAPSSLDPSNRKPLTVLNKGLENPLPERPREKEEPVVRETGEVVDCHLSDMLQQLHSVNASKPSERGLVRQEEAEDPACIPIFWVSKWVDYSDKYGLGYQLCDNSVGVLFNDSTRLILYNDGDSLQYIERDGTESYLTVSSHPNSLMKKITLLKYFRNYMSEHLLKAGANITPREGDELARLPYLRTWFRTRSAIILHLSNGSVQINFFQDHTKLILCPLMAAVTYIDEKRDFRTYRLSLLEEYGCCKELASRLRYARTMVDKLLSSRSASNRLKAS
CYP2C9 inh = blockers of cytochrome P450 2C9 activity – biochemical, luminescence, ADME assay, primary screen | P11712 | CYP2C9 Supersomes, luciferin-H conversion | inhibition, % at 5 µM | 96,000 tested, 20% active;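 active = blocking of liver enzyme CYP2C9 beyond about 50% at 5 µM, limit read from the data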
PLK1 inh = human PLK1 kinase inhibitors, primary screen, biochemical, TR-FRET. recombinant PLK1 kinase, TR-FRET peptide phosphorylation. inhibition, % at 10 µM. 97,000 tested, 0.53% active. Serine/threonine-protein kinase PLK1 (Homo sapiens), P53350;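 active = inhibition of 50% or more in the single-concentration screen; inactive = inhibition below 50%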;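 also: 0% = DMSO max control and 100% = H-89 dihydrochloride min control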
* hit, by the source's call; · = no result given.

SMILES | CYP2C19 activ | CYP2C9 act | CYP2C19 inh | Plk1 PBD FP | CYP2C9 inh | PLK1 inh
COc1ccc(C(=O)N2CCN(c3ccc(C)c(C)c3)CC2)cc1OC | 0.7 | 1.2 | 34 | 24 | -17 | -12
CNC(=O)C1CCC(=O)N1Cc1ccccc1Cl (centres undefined) | 1 | 1.1 | -1 | -6 | -6 | -4
CCOC(=O)CC1ON(C)C(=O)N1c1ccc([N+](=O)[O-])cc1 (centres undefined) | 0 | 0.8 | 98* | -2 | 20 | -16
CCN(CC)S(=O)(=O)c1cccc(-c2nnc(SCC(=O)c3ccc(Cl)s3)n2C)c1 | 0.3 | 0.1 | 71* | 3 | 89* | -3
O=S(=O)(c1ccc(Cl)cc1)c1ccccn1 | 0.8 | 2.1* | 17 | -26 | -108 | 0
CN(C)/C=N/c1c(C#N)nnn1Cc1ccccc1 | 0.3 | 1.2 | 67* | -30 | -21 | -10
Cc1ncc(CCl)c2c1OC(C)(C)OC2 | · | · | · | 0 | · | -11
CCc1ccc(C2=NN(C(=O)OC)C(O)(C(F)(F)F)C2)cc1 (centres undefined) | 0.8 | 0.9 | 22 | -10 | 9 | -6
Cc1cc(C(=O)NC(C)c2ccncc2)cs1 (centres undefined) | 0.6 | 0.6 | 39 | 5 | 44 | -10
Cc1cc(C)cc(NC(=O)CSc2nc3ccncc3[nH]2)c1 | 0.4 | 0.2 | 63* | 6 | 76* | -7
O=C(O)CCCC(=O)Nc1c(F)c(F)c(F)c(F)c1F | 1 | 0.9 | 5 | · | 8 | ·
CC1CCCCN1CCNC(=O)C1CCN(S(=O)(=O)c2cccc3cccnc23)CC1 (centres undefined) | 0.8 | 0.9 | 17 | -3 | 8 | -7
COC(=O)C1=C(CSc2nc3c(cc2C#N)CN(C)CC3)OC(N)=C(C#N)C1c1ccccc1F (centres undefined) | · | · | · | -26 | · | 0
Cc1cc(C)c(NC(=O)C(C)Sc2nnc(-c3ccco3)n2-c2ccccc2)c(C)c1 (centres undefined) | 0.1 | 0.3 | 90* | 5 | 66* | 5
NC(=O)c1cccn1Cc1ccccc1Cl | 1 | 1.2 | -2 | -10 | -17 | -21
CCN1CCN(CC(=O)NC2CCCC2)C(=O)C1=O | 1 | 0.9 | 1 | -22 | 7 | 68*
CCN(CC)CCN1C(=O)C(O)=C(C(C)=O)C1c1ccccc1 (centres undefined) | 1 | 1 | 2 | · | -2 | ·
O=C(O)c1cccc(S(=O)(=O)N2CCOCC2)c1 | 1.2 | 1 | -16 | 18 | -5 | -12
COc1cccc(CNn2c(-c3cccc(C)c3)nc3ccccc3c2=O)c1 | 0 | 0 | 98* | -17 | 98* | 7
COC(=O)CSC1=C(C#N)C(c2ccccc2)CC(=O)N1 (centres undefined) | 0.6 | 0.7 | 36 | -5 | 28 | -15
COc1cc(C2Nc3ccc4ncccc4c3C3=C2C(=O)CC(C)(C)C3)cc(OC)c1O (centres undefined) | 0.4 | 0.2 | 63* | 7 | 76* | -4
CCCC(=O)Nc1ccc(Br)c(Cl)c1 | 0.4 | 0.7 | 60* | -5 | 32 | -13
COc1ccccc1NS(=O)(=O)c1cc(C)ccc1C | 0.2 | 1.1 | 80* | 15 | -7 | -29
Cc1nc(NC(=O)c2ccco2)sc1-c1csc(Nc2ccc(Cl)cc2)n1 | 0.5 | 0.7 | 50 | -42 | 31 | -4
COc1ccc(C2C(C#N)=C(N)N(Nc3ccccc3)C3=C2C(=O)CC(C)(C)C3)cc1C (centres undefined) | 0.8 | 1 | 17 | -21 | 2 | -11
SMILES | CYP2C19 activ | CYP2C9 act | CYP2C19 inh | Plk1 PBD FP | CYP2C9 inh | PLK1 inh
O=C1C(=O)N(CCCN2CCOCC2)C(c2cccs2)/C1=C(/O)c1ccc2c(c1)OCO2 (centres undefined) | · | · | · | 4 | · | -6
CN1CCN(CCCn2cnc3c(=O)oc4ccccc4c32)CC1 | 1.1 | 1.1 | -5 | 12 | -14 | -3
Cn1nc(-c2ccc(N3CCCCC3)c(NC(=O)c3ccco3)c2)c2ccccc2c1=O | 0.4 | 0 | 59* | 6 | 96* | -18
COC(=O)c1cc(NS(=O)(=O)c2ccc3c(c2)CCC(=O)N3)cc(C(=O)OC)c1 | 0.3 | 0.4 | 68* | 27 | 57* | -6
NNC(=O)Cn1c(SCc2ccccc2)nc2ccccc21 | 0 | 0.6 | 96* | 2 | 37 | -10
N#Cc1c(-c2ccccc2Cl)cc(C2CC2)nc1N | 0.3 | 1.5 | 74* | -12 | -53 | -10
CNc1cc(N2CCCCCC2)ccc1[N+](=O)[O-] | 0.5 | 0.5 | 51* | -1 | 47 | -11
Nc1ccc2oc(=O)c3ccccc3c2c1 | 0.4 | 0.8 | 59* | -19 | 24 | -6
COc1ccc(C)cc1NC(=O)C1CCCN1S(=O)(=O)c1ccc2c(c1)CCC(=O)N2 (centres undefined) | 0.6 | 1.6 | 39 | -7 | -60 | -7
O=C(C1CCN(c2ccc(N3CCOCC3)nn2)CC1)N1CCN(c2ccc(F)cc2)CC1 | 1 | 1 | 1 | 9 | 4 | 3
COC(=O)C1CCN(C(=O)CN2C(=O)NC(CCc3ccccc3)C2=O)CC1 (centres undefined) | 1.1 | 1.1 | -7 | -16 | -9 | 0
CN(C)CCNC(=S)Nc1ccc(Cl)cc1 | 0.8 | 1 | 16 | 10 | -3 | 3
CCOc1ccccc1C1CC(=O)Nc2cc3c(cc21)OCO3 (centres undefined) | 0 | 0.3 | 98* | -7 | 66* | -13
COc1ccccc1N1C(=O)C2C3C=CC(C3)C2(C)C1=O (centres undefined) | 0.9 | 1.1 | 14 | · | -7 | ·
O=C(NCC(=O)N(c1cccc(F)c1)C(C(=O)NCC1CCCO1)c1ccccc1)c1ccco1 (centres undefined) | 1.1 | 1.1 | -13 | · | -13 | ·
COC(=O)Cc1c(C)c2ccc(OC(=O)c3ccccc3)cc2oc1=O | 1 | 1.1 | 0 | -12 | -9 | -15
Cc1ccc(N=Nc2c(C)[nH][nH]c2=O)c(C)c1 | 0.7 | 0.7 | 30 | -6 | 27 | 6
COc1ccc(CN(CCN2CCOCC2)C(=O)c2c(F)cccc2F)cc1OC | 0.5 | 0.6 | 52* | -2 | 37 | 8
Cc1nnc(N2CCN(Cc3ccccc3)CC2)[nH]c1=O | 1 | 1.1 | -1 | 7 | -7 | 2
Cc1cc(NS(=O)(=O)c2ccc(NC(=O)CCCOc3ccccc3)cc2)no1 | 1 | 1 | 1 | -16 | -4 | 1
CCN(CC)C(=O)COc1ccc(Br)cc1Cl | 0.2 | 0.7 | 82* | 5 | 26 | -4
CCOCCCNC(=O)C1CCN(C(=O)Nc2ccc(Cl)cc2)CC1 | 1.1 | 1.1 | -9 | 8 | -9 | -11
CC(=O)Nc1nonc1-c1ccccc1 | 1.1 | 1.1 | -8 | 22 | -14 | -3
